Results with a measured potency or affinity are listed apart. Calls of active or inactive are those of the source.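 The calls were made as follows: active = fitted half-maximal dose no more than twice the top valid tested dose, for compounds that lower signal; inconclusive = fit invalid, or curve flat with activity between -70 and -30; inactive = potency past limit, curve flat within ±30, or signal increasing.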
These compounds were tested against NAD-dependent protein deacylase sirtuin-5, mitochondrial (Homo sapiens) (UniProt Q9NXA8) (assay: SIRT5 deacylase inhibitors, dose response, biochemical, fluorescence imaging, cherry-pick, set 6 (AID 720597;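 also: lower AMC signal can also come from blocking the trypsin step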)). Conditions: Purified SirT5, succinyl-peptide-AMC/trypsin fluorescence; series mostly up to 15 µM.
NAD-dependent protein deacylase sirtuin-5, mitochondrial (Homo sapiens), sequence (Q9NXA8 whole entry, looked up): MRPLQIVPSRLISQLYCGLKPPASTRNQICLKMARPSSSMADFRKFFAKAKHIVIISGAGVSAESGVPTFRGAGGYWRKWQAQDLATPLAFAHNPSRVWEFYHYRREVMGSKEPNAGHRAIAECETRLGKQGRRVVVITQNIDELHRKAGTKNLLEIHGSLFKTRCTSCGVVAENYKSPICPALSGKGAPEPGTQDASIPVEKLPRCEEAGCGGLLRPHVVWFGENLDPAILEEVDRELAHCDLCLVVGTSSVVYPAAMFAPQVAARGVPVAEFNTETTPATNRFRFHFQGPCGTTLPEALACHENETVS

outcome, inactive:
O=C(NCC[C@@H]1CC[C@@H](NS(=O)(=O)c2cccc(F)c2)[C@H](CO)O1)C1CCOCC1, CCCc1c(C)nc2ccc(Br)cc2c1SCCC(=O)O, CO[C@@H](C(=O)N(C)C[C@H]1OCc2ccccc2-c2ccccc2C(=O)N([C@@H](C)CO)C[C@@H]1C)c1ccccc1, Cc1ccc(S(=O)(=O)N(C)C[C@@H]2OCc3ccccc3-c3c(n(C)c4ccccc34)C(=O)N([C@H](C)CO)C[C@@H]2C)cc1, C[C@@H]1CCCCO[C@@H](CN(C)S(=O)(=O)c2ccc(Cl)cc2)[C@H](C)CN([C@@H](C)CO)C(=O)c2cc(NS(=O)(=O)c3ccccc3)ccc2O1, C[C@H](CO)N1C[C@H](C)[C@H](CN(C)Cc2ccc(-c3ccccc3)cc2)Oc2cc(C#CC(C)(C)O)ccc2S1(=O)=O, CNC[C@H]1Oc2ccc(NC(=O)Nc3ccc(F)cc3)cc2CC(=O)N([C@@H](C)CO)C[C@H]1C, C[C@@H]1CN([C@H](C)CO)C(=O)c2cc(NS(=O)(=O)c3cccs3)ccc2O[C@@H](C)CCCCO[C@@H]1CN(C)Cc1ccc(C(F)(F)F)cc1, O=C(NCC[C@@H]1CC[C@H](NC(=O)C2CC2)[C@@H](CO)O1)c1cc(Cl)cc(Cl)c1, O=S(=O)(N[C@H]1CC[C@H](CCn2cc(-c3cccc(F)c3)nn2)O[C@H]1CO)c1ccc(F)cc1, CCCC(=O)Nc1ccc2c(c1)OC[C@@H](C)N(Cc1ccccc1)C[C@@H](C)[C@@H](OC)CN(C)C2=O, CC(C)NC(=O)Nc1ccc2c(c1)C(=O)N([C@H](C)CO)C[C@H](C)[C@H](CN(C)C(=O)Cc1ccccc1)OCCCC[C@H](C)O2, COc1ccc(C#Cc2ccc([C@@H]3[C@H](CO)N4C(=O)CN(C(=O)c5cccnc5)C[C@@H]34)cc2)cc1, C[C@@H]1CN([C@H](C)CO)C(=O)c2cc(NC(=O)CCC(F)(F)F)ccc2O[C@H]1CN(C)Cc1ccc(Oc2ccccc2)cc1, O=C(Nc1ccccc1F)N1CC(=O)N2[C@H](C1)[C@@H](c1ccc(C#CC3CCCC3)cc1)[C@@H]2CO, O=C(C[C@@H]1C[C@H]2c3cc(NC(=O)C4CCC4)ccc3O[C@H]2[C@H](CO)O1)NCc1ccc(-c2ccccc2)cc1, C[C@@H]1CCCCO[C@H](CN(C)Cc2ccc(C(=O)O)cc2)[C@H](C)CN([C@H](C)CO)C(=O)c2cc(NS(=O)(=O)c3cccs3)ccc2O1, O=S(=O)(c1ccc(F)cc1)N1CCCCN2[C@H](CO)[C@H](c3ccc(C#CC4CCCC4)cc3)[C@H]2C1, CC(C)CC#Cc1ccc2c(c1)O[C@H](CN(C)S(=O)(=O)c1cccc(F)c1)[C@@H](C)CN([C@@H](C)CO)S2(=O)=O, O=C(C1CCCC1)N1CC2(C1)[C@H](c1ccccc1)[C@@H](CO)N2Cc1ccc(Cl)cc1, Cc1noc(C)c1NC(=O)Nc1cccc2c1O[C@@H](CN(C)Cc1ccc(Oc3ccccc3)cc1)[C@H](C)CN([C@@H](C)CO)C2=O, COc1ccc(S(=O)(=O)N(C)C[C@H]2OCCCC[C@H](C)Oc3ccc(NS(=O)(=O)c4ccc(Cl)cc4)cc3C(=O)N([C@@H](C)CO)C[C@H]2C)cc1, CCCC#Cc1ccc2c(c1)[C@@H]1[C@@H](CCN1S(=O)(=O)c1ccccc1C)[C@@H](CO)N2, CC(C)CC#Cc1ccc2c(c1)O[C@@H](CN(C)C(=O)C1CCCCC1)[C@@H](C)CN([C@H](C)CO)S2(=O)=O, C[C@@H]1CN([C@@H](C)CO)C(=O)c2cc(NS(=O)(=O)c3ccc(F)cc3)ccc2O[C@@H](C)CCCCO[C@@H]1CN(C)S(=O)(=O)c1ccc(Cl)cc1, C[C@H](CO)N1C[C@H](C)[C@H](CN(C)S(=O)(=O)c2cccs2)Oc2c(NC(=O)C3CCCCC3)cccc2C1=O, C[C@H]1CN([C@@H](C)CO)C(=O)c2cc(NC(=O)Nc3ccc(C(F)(F)F)cc3)ccc2O[C@H]1CN(C)S(=O)(=O)c1ccc(Cl)cc1, COc1ccc(S(=O)(=O)Nc2ccc3c(c2)CC(=O)N([C@@H](C)CO)C[C@H](C)[C@H](CN(C)Cc2ccc(Oc4ccccc4)cc2)O3)cc1, CCN(C[C@H]1[C@@H](c2ccc(-c3ccccc3F)cc2)[C@@H](CO)N1C(C)=O)C(C)=O, C/C=C/c1cnc2c(c1)C(=O)N([C@@H](C)CO)C[C@@H](C)[C@@H](CN(C)C(=O)NC1CCCCC1)O2, Cc1cc(C)cc(NC(=O)C2CC(=O)n3ncnc3N2)c1 (stereo not given), N#C[C@H]1[C@@H](c2ccccc2-c2ccccc2)[C@@H](CO)N1c1ncc(-c2ccccc2)s1, C[C@@H]1CN([C@@H](C)CO)C(=O)c2cc(NS(C)(=O)=O)ccc2O[C@@H](C)CCCCO[C@@H]1CN(C)C, COc1ccc(S(=O)(=O)Nc2ccc3c(c2)C(=O)N([C@@H](C)CO)C[C@@H](C)[C@@H](CN(C)Cc2ccc(C(F)(F)F)cc2)OCCCC[C@@H](C)O3)cc1, COc1ccc(S(=O)(=O)N2CCC3(CC2)CN(C(=O)c2cccnc2)[C@@H](CO)c2c3c3ccc(OC)cc3n2C)cc1, COCC#Cc1ccc2c(c1)O[C@@H](CN(C)CC1CCCC1)[C@H](C)CN([C@@H](C)CO)S2(=O)=O, COc1ccc(S(=O)(=O)N(C)C[C@H]2OCCCC[C@@H](C)Oc3ccc(NS(=O)(=O)c4ccc(F)cc4)cc3C(=O)N([C@@H](C)CO)C[C@@H]2C)cc1, O=C(NC1CCCCC1)[C@@H]1[C@@H](CO)[C@@H]2Cn3c(cccc3=O)[C@@H]2N1CC1CCCC1, COc1ccc(S(=O)(=O)N(C)C[C@H]2Oc3cc(C#CC4CC4)ccc3S(=O)(=O)N([C@@H](C)CO)C[C@@H]2C)cc1, COCC(=O)Nc1ccc2c(c1)C(=O)N(C)C[C@@H](OC)[C@H](C)CN(Cc1ccccn1)[C@H](C)CO2

Reference: PubChem BioAssay AID720597 (Broad Institute, 2013)
